Laboratory results published in PubChem BioAssay (NCATS).
Where “and” joins values, the source holds several entries; their conditions need not be identical. Identical values can stand only once. Inconclusive results are not listed. Calls of active or inactive are those of the source. Calls follow the shape of the dose curve; as a rule, active = well fitted inhibition curve with a large enough effect; inconclusive = small, poorly fitted or top-dose-only effect; inactive = flat fitted curve, though single readings scatter.

Experiments:
Assay in all cases: Cytotoxic Profiling of Annotated Libraries Using Quantitative High-Throughput Screening (AID 1296008); also: nearly all actives have a fitted effect of over 60% in size
Settings in all cases: Five cell lines viability, CellTiter-Glo ATP luminescence, 48-72 h; max response: hits give low values
CRL-7250 = normal cell line; tested on: CRL-7250
In short: (§1)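 Compounds were pin-transferred onto cells and incubated 48 or 72 hr at 37 degree Celsius, 95% humidity. CellTiter-Glo was added, plates sat 10 min at room temperature, then ATP-coupled luminescence was imaged as the viability read-out.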

HEK293 = tested on: HEK293
In short: as §1

HaCat = tested on: HaCat
In short: as §1

KB-3-1 = tested on: KB-3-1
In short: as §1

NIH3T3 = tested on: NIH3T3
In short: as §1
% is scaled to controls: 0 for no effect and ±100 for the full control effect; potency is read from the fitted curve at half-maximal effect.

CCC(=O)O[C@]1(C(=O)COC)[C@@H](C)C[C@H]2[C@@H]3CCC4=CC(=O)C=C[C@]4(C)C3(F)[C@@H](O)C[C@@]21C (some centres not stated)
inactive: outcome (CRL-7250) | max response (HEK293) -13.2% | outcome (HaCat)

C[N+]1(C)CCC(OC(=O)C(O)(c2ccccc2)C2CCCC2)C1 (configuration not stated)
inactive: max response (CRL-7250) 2.29% | max response (HEK293) -9.88% | outcome (HaCat) | max response (KB-3-1) -6.32% and -2.46% | max response (NIH3T3) -0.313%

CCCCCC1Nc2cc(C(F)(F)F)c(S(N)(=O)=O)cc2S(=O)(=O)N1 (configuration not stated)
inactive: max response (CRL-7250) -8.64% | max response (HEK293) -4.59% | max response (HaCat) -13.3% | max response (KB-3-1) -12.8% | outcome (NIH3T3)

OCc1cccnc1
inactive: max response (CRL-7250) -0.394% | max response (HEK293) -2.02% | max response (HaCat) 3.51% | max response (KB-3-1) 3.27% | outcome (NIH3T3)

Nc1ccc2cc3ccc(N)cc3nc2c1
active: Potency (CRL-7250) 7.5 µM | Potency (HEK293) 2.37 µM | Potency (HaCat) 3.76 µM

Cc1ccccc1C(=O)N1CC/C(=N\OS(=O)(=O)O)c2ccc(Cl)cc21
inactive: max response (CRL-7250) 3.76% | max response (HEK293) -7.21% | max response (HaCat) -13.2% | max response (KB-3-1) 9.71% | max response (NIH3T3) -8.25%

CCOC(=O)N1CCC(Nc2ccc(Cl)cc2N)CC1
inactive: max response (CRL-7250) 2.37% | max response (HEK293) -13.9% | max response (HaCat) -14.7%

O=C(O)/C=C(\CC(=O)O)C(=O)O
inactive: max response (CRL-7250) 4.3% | outcome (HEK293) | outcome (HaCat) | max response (KB-3-1) -12.2% | outcome (NIH3T3)

C[C@]12CCC(=O)C=C1CC[C@@H]1[C@@H]2[C@@H](O)C[C@@]2(C)[C@H]1CC[C@]2(O)C(=O)COC(=O)CCC(=O)O
inactive: max response (CRL-7250) -0.174% | max response (HEK293) 3.66% | max response (HaCat) -3.29% | max response (KB-3-1) -0.87% | outcome (NIH3T3)

C[C@H]1NCc2cc(-c3ccc4c(=O)c(C(=O)O)cn(C5CC5)c4c3OC(F)F)ccc21
inactive: max response (CRL-7250) -16.7% | max response (HEK293) -17.6% | max response (HaCat) -3.8% | max response (KB-3-1) -9.83% | max response (NIH3T3) 3.52%

CCOC(=O)c1ccc(OCCN2C[C@H](O)[C@@H](O)[C@H](O)[C@H]2CO)cc1
inactive: max response (CRL-7250) -7.54% | max response (HEK293) -10.3% | max response (HaCat) -6.67% | outcome (KB-3-1) | max response (NIH3T3) -0.529%

CCC(C(=O)NC(=O)NC(C)=O)c1ccccc1 (configuration not stated)
inactive: max response (CRL-7250) 2.16% | max response (HEK293) -0.744% | outcome (HaCat) | max response (KB-3-1) 0.82% | max response (NIH3T3) -7.72%

COc1ccc([C@@H]2Sc3ccccc3NC(=O)[C@@H]2O)cc1
inactive: max response (CRL-7250) -22.1%

CCC1=C[C@@H]2CN(C1)Cc1c([nH]c3ccccc13)[C@@](C(=O)OC)(c1cc3c(cc1OC)N(C)[C@H]1[C@@](O)(C(=O)OC)[C@H](OC(C)=O)[C@]4(CC)C=CCN5CC[C@]31[C@@H]54)C2
active: Potency (CRL-7250) 0.0422 µM | Potency (HEK293) 0.0084 µM
inactive: outcome (HaCat)

CC(=O)OCC(=O)Nc1cc(C#N)cc(NC(=O)COC(C)=O)c1Cl
inactive: outcome (CRL-7250) | max response (HEK293) -14.4% | max response (HaCat) 0.636% | outcome (KB-3-1) | max response (NIH3T3) -0.147%

CC1(C)S[C@@H]2[C@H](NC(=O)C(c3ccccc3)S(=O)(=O)O)C(=O)N2[C@H]1C(=O)O (some centres not stated)
inactive: max response (CRL-7250) 1.53% | max response (HEK293) -0.254% | max response (HaCat) -6.19% | max response (KB-3-1) -0.526% | max response (NIH3T3) 2.04%

C[N+](C)(CCOc1ccccc1)Cc1cccs1
inactive: max response (CRL-7250) -3.68% | max response (HEK293) -16.4% | max response (HaCat) 2.51% | max response (KB-3-1) -7.87% | max response (NIH3T3) -2.33%

CCN(CC)CCOc1ccc(/C(=C(\Cl)c2ccccc2)c2ccccc2)cc1
inactive: max response (CRL-7250) -10.3% and -19.3%

CCOC(=O)NNc1nncc2ccccc12
inactive: max response (CRL-7250) -0.257% | max response (HEK293) -5.42% | outcome (HaCat) | max response (KB-3-1) -9.29% | max response (NIH3T3) 3.89%

CN(CC1(C)CCCO1)S(=O)(=O)c1ccc(Cl)c(S(N)(=O)=O)c1 (configuration not stated)
inactive: max response (CRL-7250) 1.85% | max response (HEK293) -6.48% | max response (HaCat) -20.1%

CO/N=C(/C(=O)N[C@@H]1C(=O)N2C(C(=O)OCOC(=O)C(C)(C)C)=C(C)CS[C@H]12)c1csc(N)n1
inactive: outcome (CRL-7250) | max response (HEK293) 4.75% | outcome (HaCat) | max response (KB-3-1) -4.57% | max response (NIH3T3) 0.923%

CN(C(=O)C(Cl)Cl)c1ccc(OC(=O)c2ccco2)cc1
inactive: max response (CRL-7250) 4.42% | max response (HEK293) -3.53% | outcome (HaCat) | max response (KB-3-1) -7.7% | max response (NIH3T3) 1.4%

OCCc1ccccc1
inactive: max response (CRL-7250) 4.7% | max response (HEK293) -1.38% | max response (HaCat) -14.1% | max response (KB-3-1) -8.71% | max response (NIH3T3) -0.715%

O=[N+]([O-])c1nccn1CO[C@@H](CO)[C@H](O)CO
inactive: max response (CRL-7250) -17.9% | max response (HEK293) 4% | outcome (HaCat) | max response (KB-3-1) 2.05%

O=P(O)(O)OCC(O)CO (configuration not stated)
inactive: max response (CRL-7250) -2.69% | max response (HEK293) -2.36% | max response (HaCat) 0.361% | max response (KB-3-1) -6.39% | outcome (NIH3T3)

O=C(CCCCCCCCC#CI)Oc1ccccc1
inactive: max response (CRL-7250) 1.88% | outcome (HEK293) | outcome (HaCat) | outcome (KB-3-1) | max response (NIH3T3) 0.745%

CC(=O)Nc1ccc(S(=O)(=O)Nc2cc(C)on2)cc1
inactive: max response (CRL-7250) -2.31% | max response (HEK293) 4.22% | outcome (HaCat) | max response (KB-3-1) -4.05% | outcome (NIH3T3)

COc1cc(NS(=O)(=O)c2ccc(N)cc2)nc(C)n1
inactive: max response (CRL-7250) -6.73% | outcome (HEK293) | max response (HaCat) -7.5% | outcome (KB-3-1) | max response (NIH3T3) 4.73%

C[C@@H](C1=C(CCN(C)C)Cc2ccccc21)c1ccccn1
inactive: outcome (CRL-7250) | max response (HEK293) -25.1% | outcome (HaCat) | max response (KB-3-1) -6.09% | max response (NIH3T3) 1.99%

CC(=O)[C@H]1CC[C@H]2[C@@H]3C=CC4=CC(=O)CC[C@@]4(C)[C@@H]3CC[C@]12C
inactive: max response (CRL-7250) -2.73% and 1.98% | max response (HEK293) -2.74% | max response (HaCat) -26.7% | outcome (HaCat) | max response (KB-3-1) -2.29% | max response (NIH3T3) -20.6% and 1.55%

O=C(CCCCC(=O)Nc1c(I)cc(I)c(C(=O)O)c1I)Nc1c(I)cc(I)c(C(=O)O)c1I
inactive: max response (CRL-7250) 2.98% | outcome (HEK293) | max response (HaCat) 4.99% | max response (KB-3-1) -11.9% | max response (NIH3T3) 4.23%

C[C@@H](O[C@H]1OCCN(Cc2n[nH]c(=O)[nH]2)[C@H]1c1ccc(F)cc1)c1cc(C(F)(F)F)cc(C(F)(F)F)c1
inactive: max response (CRL-7250) 4.27%

O=C(Oc1ccccc1)c1cccc(C(=O)Oc2ccccc2)c1
inactive: max response (CRL-7250) -12.1% | max response (HEK293) 3.23% | outcome (HaCat) | max response (KB-3-1) -6.63% | max response (NIH3T3) -5.12%

CCOC(=O)c1ccc(O)c(O)c1
inactive: max response (CRL-7250) 2.32% | outcome (HEK293) | max response (HaCat) -0.432%

Nc1c[n+](N2CCOCC2)no1
inactive: outcome (CRL-7250) | outcome (HEK293) | max response (HaCat) -23.5% | max response (KB-3-1) -10.9% | outcome (NIH3T3)

N=C(N)c1ccc(OCCCOc2ccc(C(=N)N)cc2)cc1
active: Potency (HEK293) 7.5 µM
inactive: max response (CRL-7250) 2.23% | outcome (HaCat) | max response (KB-3-1) -29% | outcome (NIH3T3)

Nc1ncnc2n[nH]c(Nc3ccc(F)cc3)c12
active: Potency (CRL-7250) 10.3 µM

CC(CCc1ccc2c(c1)OCO2)NN (configuration not stated)
inactive: max response (CRL-7250) -8.5% | outcome (HEK293) | max response (HaCat) 2.43% | max response (KB-3-1) -13.1% | outcome (NIH3T3)

CC(C)=CCC/C(C)=C/CC/C(C)=C/CCC(=O)OC/C=C(\C)CCC=C(C)C
inactive: max response (CRL-7250) -7.77% | max response (HEK293) -2.81% | outcome (HaCat) | max response (KB-3-1) -12.9% | outcome (NIH3T3)

OC(CCCN1CCCCC1)(c1ccccc1)c1ccccc1
inactive: max response (CRL-7250) -11.1% | max response (HEK293) -39.9% | max response (HaCat) -16% | max response (KB-3-1) -5.63% | max response (NIH3T3) -14.5%

CC(=O)OCC(=O)[C@@]1(O)CCC2C3CCC4=CC(=O)CC[C@]4(C)C3[C@@H](O)C[C@@]21C (some centres not stated)
inactive: outcome (CRL-7250) | max response (HEK293) 2.9% | max response (HaCat) 3.13% | max response (KB-3-1) 0.5% | max response (NIH3T3) 0.645%

CC(C)(C)C(=O)OCOC(=O)C1N2C(=O)CC2S(=O)(=O)C1(C)C (configuration not stated)
inactive: max response (CRL-7250) -2.99% | outcome (HEK293) | outcome (HaCat) | max response (KB-3-1) -11.8% | max response (NIH3T3) 2.05%

CN1C(=O)CC(C)(c2ccccc2)C1=O (configuration not stated)
inactive: max response (CRL-7250) -0.376% | max response (HEK293) 1.84% | outcome (HaCat) | max response (KB-3-1) -1.96% | outcome (NIH3T3)

Nc1nnnn1-c1ccccc1
inactive: max response (CRL-7250) -0.0528% | max response (HEK293) -1.05% | max response (HaCat) -26.2% | max response (KB-3-1) 7.05% | max response (NIH3T3) -4.79%

CCCCCOc1ccc(C2SC(=O)NC2=O)cc1OCC (configuration not stated)
inactive: max response (CRL-7250) -3.49% | max response (HEK293) 3.99% | outcome (HaCat) | outcome (KB-3-1) | outcome (NIH3T3)

O=C(O)CNC(=O)CNC(=O)CNC(=O)CSC(=O)c1ccccc1
inactive: max response (CRL-7250) -5.45% | max response (HEK293) -4.78% | max response (HaCat) -1.1% | max response (KB-3-1) 4.32% | max response (NIH3T3) 1.99%

O=C(OCC(COC(=O)c1cccnc1)(COC(=O)c1cccnc1)COC(=O)c1cccnc1)c1cccnc1
inactive: outcome (CRL-7250) | max response (HEK293) -3.93% | outcome (HaCat) | max response (KB-3-1) -20.2% | outcome (NIH3T3)

C=CCOc1cc(Cl)ccc1C(=O)NCCN(CC)CC
inactive: max response (CRL-7250) -3.78% | max response (HEK293) -33.1% | outcome (HaCat) | max response (KB-3-1) 6.3% | max response (NIH3T3) 1.31%

CCC(=O)O[C@H]1[C@H](O[C@@H]2[C@@H](C)[C@H](O[C@H]3C[C@@](C)(OC)[C@@H](O)[C@H](C)O3)[C@@H](C)C(=O)O[C@H](CC)[C@@](C)(O)[C@H](O)[C@@H](C)C(=O)[C@H](C)C[C@@]2(C)O)O[C@H](C)C[C@@H]1N(C)C
inactive: max response (CRL-7250) 0.377% | outcome (HEK293) | max response (HaCat) 0.29% | max response (KB-3-1) 2.69% | max response (NIH3T3) 1.01%
